Laboratory results reported in PubChem BioAssay (NCI).
Compounds without any hit were thinned out: in the full panel of roughly 79,000, 15% have a hit. Cut-off read from the data, not from the text of the source: active = growth inhibition above about 70%; inactive = the rest.

Experiments:
[1] = NCI Yeast Anticancer Drug Screen. Data for the rad50 strain (AID 155);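 note: 0% = growth of vehicle-only cultures of the same strain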; settings: S. cerevisiae rad50 strain growth inhibition; at 50.0 µM; stronger effect = higher value
Procedure, shortened: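 Yeast carrying a defined DNA repair defect were exposed to test compounds, and growth was compared with vehicle-treated controls to give percent inhibition.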

[2] = NCI Yeast Anticancer Drug Screen. Data for the mec2-1 strain (AID 157); settings: S. cerevisiae mec2-1 strain, at 50.0 µM, stronger effect = higher value
Procedure, shortened: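 Strain: mec2-1 (DNA repair/cell cycle alteration). Compound exposure, then growth measured; inhibition expressed relative to vehicle.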

[3] = NCI Yeast Anticancer Drug Screen. Data for the sgs1 mgt1 strain (AID 161);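 note: 0% = growth of cultures given vehicle only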; settings: S. cerevisiae sgs1 mgt1 strain, at 50.0 µM, stronger effect = higher value
Procedure, shortened: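 Test agents were incubated with a DNA-repair-mutant yeast strain. Growth was then read and compared against vehicle-treated controls.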

[4] = NCI Yeast Anticancer Drug Screen. Data for the cln2 rad14 strain (AID 165);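 note: 0% = growth equal to vehicle treated cultures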; settings: S. cerevisiae cln2 rad14 strain, at 50.0 µM, stronger effect = higher value
Procedure, shortened: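 Compounds are applied to the cln2 rad14 yeast strain, and growth is then compared with that of vehicle-treated cultures to give inhibition.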

[5] = NCI Yeast Anticancer Drug Screen. Data for the bub3 strain (AID 167); settings: S. cerevisiae bub3 mutant strain, at 50.0 µM, stronger effect = higher value
Procedure, shortened: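 Compounds were applied to a genetically altered yeast strain carrying a cell-cycle control defect. Growth inhibition was scored against vehicle-treated controls.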

[6] = NCI Yeast Anticancer Drug Screen. Data for the mlh1 rad18 strain (AID 175); settings: S. cerevisiae mlh1 rad18 strain growth inhibition; at 50.0 µM; stronger effect = higher value
Procedure, shortened: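 Read-out is yeast growth inhibition, calculated against vehicle-only controls. The compound was applied to a strain engineered with DNA damage repair alterations.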

Measured: growth inhibition

COc1cc2c(cc1OC)C(CS(C)=O)Cc1cc(OC)c(OC)cc1N(C)CCC2 (stereo unspecified)
inactive: [1] 10.5% | [2] 19.4% | [3] 14.2% | [4] 10.6% | [5] -1.55% | [6] 29.9%

C=CCNc1ccc(C)cc1
inactive: [1] 16.5% | [2] -8.15% | [3] 20.1% | [4] 13.4% | [5] -5% | [6] 20.4%

Cc1c(OC(C)C(=O)O)ccc2c(-c3ccccc3)cc(=O)oc12 (stereo unspecified)
inactive: [1] 2.95% | [2] 12.7% | [3] 23.9% | [4] 27.2% | [5] 5.9% | [6] 38.2%

CO/C(=N\N=C\c1cc(OC)ccc1OC)c1ccncc1
inactive: [1] 0.6% | [2] -13.2% | [3] -23.6% | [4] 10.7% | [5] -38.8% | [6] -11.2%

Cc1cc(/C=C\[N+](=O)[O-])c(C)c2c1oc1ccccc12
inactive: [1] -10.8% | [2] -2.55% | [3] 2.1% | [4] 4.75% | [5] 2.4% | [6] -7.05%

C[C@]12CCC(=O)C=C1CC[C@@H]1[C@@H]2CC[C@@]2(C)[C@H]1CC[C@]2(O)C(=O)CCC#N
inactive: [1] -23.1% | [2] -2.6% | [3] 17.1% | [4] -33.4% | [5] -16.8% | [6] 13.2%

COC(=O)c1ccccc1CC1Cc2c(C)ccc(C)c2C1=O (stereo unspecified)
inactive: [1] -3.9% | [2] 3.1% | [3] 0.15% | [4] 3.45% | [5] 0.55% | [6] 17.8%

COc1cccc(N2C(=O)C3c4[nH]c5ccccc5c4C4CCCC4C3C2=O)c1 (stereo unspecified)
inactive: [1] -36.5% | [2] -47.4% | [3] -20.8% | [4] -8.15% | [5] -50% | [6] -22.4%

COC(=O)c1c2c(cc3c1CC1(Cc4cc5c(c(C(C)=O)c4C1)CCC5)C3)CCC2 (stereo unspecified)
inactive: [1] -34.1% | [2] -15.5% | [3] -63.8% | [4] -4.1% | [5] -20.7% | [6] -41.5%

CC(=O)OC1CCC2(C)C(=CCC3C4CCC(=O)NC4(C)CCC32)C1 (stereo unspecified)
inactive: [1] 43% | [2] -1.8% | [3] 52.7% | [4] -4.95% | [5] 8.4% | [6] 28.9%

COc1ccc2c(O)c(Oc3ccc(Cl)cc3)c(=O)oc2c1
inactive: [1] -4.2% | [2] -1.1% | [3] -1.45% | [4] 2.6% | [5] 7.95% | [6] 22.4%

C(/C=N/NC1=NCCCN1)=N\NC1=NCCCN1
inactive: [1] -3.5% | [2] -15.2% | [3] -14.6% | [4] 10.9% | [5] -33.1% | [6] -14.2%

O=C1c2ccccc2C(=O)c2c1ccc1c2N=C(c2ccc(Br)cc2)CC(c2cccc3ccccc23)N1 (stereo unspecified)
inactive: [1] -22.1% | [2] 11.6% | [3] 17.9% | [4] 10.2% | [5] 9.95% | [6] -11.6%

O=S1(=O)NNC(=NCc2ccc(Cl)c(Cl)c2)c2ccccc21
inactive: [1] 11.2% | [2] -11.8% | [3] -6.15% | [4] -1.4% | [5] 3.2% | [6] -16.4%

CC(NC(=O)C(N)CC(=O)O)NC(=O)C1CCC1 (stereo unspecified)
inactive: [1] -39.9% | [2] -48.1% | [3] -19.2% | [4] 24.6% | [5] 8.6% | [6] -35.8%

CCCCc1c(C#N)c(=O)n2c(N)c(C#N)cnc2c1SC
inactive: [1] 18.9% | [2] 8.45% | [3] 21.2% | [4] 1.5% | [5] 12.7% | [6] 25.8%

O=C(CSc1nc2[nH]ncc2c(=O)[nH]1)c1ccc(Cl)cc1
inactive: [1] -37.2% | [2] -36.6% | [3] -27.2% | [4] 3.5% | [5] 11.4% | [6] -34.2%

Cc1cc(C)c2[nH]c(=O)c(Br)c(C)c2c1
inactive: [1] 29.8% | [2] 11.8% | [3] 34.2% | [4] 22.1% | [5] 3.85% | [6] 19.4%

CN(N)C(=O)Nc1cccc(Cl)c1
inactive: [1] 13.1% | [2] 8.55% | [3] 16.4% | [4] -5.25% | [5] 2.7% | [6] 17.3%

CCOC(=O)CC1CN(C(=O)c2ccccc2)CCC12OCCO2 (stereo unspecified)
inactive: [1] -3.4% | [2] -4.3% | [3] -4% | [4] -5.05% | [5] -2.35% | [6] -5.3%

CC(C)NCC(O)COc1cccc2ccccc12 (stereo unspecified)
inactive: [1] 19.4% | [2] -32.2% | [3] 31.1% | [4] 20.6% | [5] 14.9% | [6] 11.1%

CCSc1n[nH]c(=S)c2nc[nH]c12
inactive: [1] 12.7% | [2] 2.6% | [3] 3.7% | [4] 6.3% | [5] 8.55% | [6] -6.25%

CCC(=O)OC1(C(=O)OC)CCN(C)CC1
inactive: [1] 9.5% | [2] 2.95% | [3] -0.9% | [4] 15.2% | [5] 17.8% | [6] 10.4%

Fc1ccc(-c2nnc(-c3ccccc3)o2)cc1
inactive: [1] 21.4% | [2] 19.1% | [3] 25.2% | [4] 7.2% | [5] 31.4% | [6] 8.15%

CCOC(=O)C1CCCC1S(=O)(=O)c1ccc(C)cc1 (stereo unspecified)
inactive: [1] -20% | [2] -15.3% | [3] -27.4% | [4] 21.9% | [5] 1.75% | [6] -3.5%

Cc1ccc(-n2[nH]nc(C#N)c2=O)cc1
inactive: [1] -6.75% | [2] -20.6% | [3] -23.9% | [4] -1.25% | [5] -27.1% | [6] 5.65%

C=CCSc1nc2ccc(N3C(=O)C4C5C=CC(C5)C4C3=O)cc2s1 (stereo unspecified)
inactive: [1] -15.2% | [2] -2.75% | [3] -6.35% | [4] -17.6% | [5] -8.3% | [6] -27.9%

COc1ccc(OC)c2c(Cl)cc(NCCCN3CCN(CCCNc4cc(Cl)c5c(OC)ccc(OC)c5n4)CC3)nc12
inactive: [1] 13.5% | [2] 16.4% | [3] 21.8% | [4] -24.1% | [5] 4.65% | [6] 25.1%

CCc1ccc(Cc2ccc(CC)c(NC(=O)C(=O)C3NC(=S)NC3=O)c2CC)c(CC)c1NC(=O)C(=O)C1NC(=S)NC1=O (stereo unspecified)
inactive: [1] -5.2% | [2] -9.5% | [3] 5.25% | [4] 5.1% | [5] 3.85% | [6] -3.65%

COc1ccc(/C=C/c2ccc3ccccc3[n+]2C)cc1OC
inactive: [1] 32% | [2] 4.55% | [3] 32.6% | [4] 21.3% | [5] 0.7% | [6] 15.9%

CCCCCCC1C=CC(CCCCCCCC(=O)O)C(/C=C/CCCCCCCC(=O)O)C1CCCCCC (stereo unspecified)
inactive: [1] -10.7% | [2] -10.8% | [3] -10.3% | [4] 21% | [5] -25% | [6] 6.85%

Cc1cc(/C=N/NC(=O)c2ccccc2NC(=O)c2ccccc2Cl)ccc1O
inactive: [1] 20.6% | [2] 9.8% | [3] 39.2% | [4] 11.9% | [5] 9.1% | [6] 34.8%

Nc1c(Cl)ncnc1NCCc1ccccc1
inactive: [1] -3.35% | [2] -16.1% | [3] -15.4% | [4] -45.1% | [5] -11.8% | [6] -11.8%

COc1ccc(/C(=N\O)c2nccc3cc(OC)c(OC)cc23)cc1OC
inactive: [1] 35.8% | [2] 14.2% | [3] 27.9% | [4] 9% | [5] -2.95% | [6] 18.4%

CC1=C2C(=O)O[C@@H](c3ccoc3)[C@]2(C)CCC1
inactive: [1] 15.3% | [2] -6.8% | [3] 14.1% | [4] -8.9% | [5] 0.35% | [6] 16.6%

COc1ccc(CC(NC(=O)OCc2ccccc2)C(=O)NC2C(CO)OC(n3cnc4c(N)ncnc43)C2O)cc1 (stereo unspecified)
inactive: [1] 25.8% | [2] -6% | [3] 10.2% | [4] 2.15% | [5] -0.75% | [6] -1.75%

O=C(NCC1CC1)NC(=O)c1c(F)cccc1Cl
inactive: [1] -1.2% | [2] -13% | [3] 12.6% | [4] 20.8% | [5] 36.6% | [6] 9.65%

O=C(NCCO)Nc1ccccc1F
inactive: [1] 10.2% | [2] 3.65% | [3] -3.65% | [4] -27.3% | [5] -7.75% | [6] 5.55%

CCOC(=O)C(C)(C(=O)OCC)c1c[n+]([O-])c2ccccc2c1[N+](=O)[O-]
inactive: [1] 13.8% | [2] -5.15% | [3] 19.3% | [4] -22.4% | [5] -4.55% | [6] 12.9%

Oc1cccc(Oc2cccc(Oc3cccc(O)c3)c2)c1
inactive: [1] -14.4% | [2] -14.2% | [3] -4.3% | [4] -8.65% | [5] 8.35% | [6] -7.85%

Brc1cccc2ccccc12
inactive: [1] 23.6% | [2] -13.9% | [3] 0.7% | [4] -38% | [5] -12.3% | [6] 6.85%
